By inhibition is commonly meant the share of the control response that was lost under treatment.

Each structure is given as a SMILES string. Unmarked numbers belong to inactive results. How the calls were made is not given here. Where a SMILES comes first, the peptide text is derived from it. The star is where a group is joined. Boc = CC(C)(C)OC(=O)*

In PubChem BioAssay one finds inhibition data, which are given here for 40 molecules.

Chain of Pantothenate synthetase (Mycobacterium tuberculosis (strain ATCC 25618 / H37Rv)) (P9WIL5 whole entry, looked up): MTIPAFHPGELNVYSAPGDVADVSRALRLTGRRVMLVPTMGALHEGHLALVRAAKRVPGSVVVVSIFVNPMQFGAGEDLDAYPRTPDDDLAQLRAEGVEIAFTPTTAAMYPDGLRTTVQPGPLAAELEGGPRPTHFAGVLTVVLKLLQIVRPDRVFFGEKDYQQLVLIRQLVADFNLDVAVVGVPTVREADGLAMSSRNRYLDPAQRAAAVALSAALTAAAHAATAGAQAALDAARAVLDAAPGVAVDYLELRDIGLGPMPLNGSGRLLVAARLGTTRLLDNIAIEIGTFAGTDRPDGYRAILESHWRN

The experiment concerns the target Pantothenate synthetase (Mycobacterium tuberculosis (strain ATCC 25618 / H37Rv)) (UniProt P9WIL5). The experiment can be described thus: Recombinant Mtb pantothenate synthetase (PanC) inhibitors, coupled enzyme, confirmatory (AID 375).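 Further: 0% = full reaction with vehicle and 100% = no enzyme background.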 To be noted: coupled enzyme assay; at 10 µM, hits give high values.
`O=C(CSc1nc2ccccc2o1)NC(=O)NCc1ccco1`: the inhibition is 0%. Regarding `CC(C)(C)C(=O)CNS(=O)(=O)c1ccc(S(=O)(=O)NC2CCCC2)cc1`, the inhibition is 0%.

Regarding `O=C(CCCC(=O)N(CC(=O)NC1CCCCC1)Cc1ccc2c(c1)OCO2)Nc1ccccn1`, the inhibition is 2%. As for `O=C(CCCn1c(=S)[nH]c2ccccc2c1=O)N1CCCCC1`, the figure is 0%. Take `O=C(c1cccc2c1C(=O)N(Cc1cccnc1)C2)N1CCN(c2ccccc2)CC1`: the inhibition is 8%.

Turning to `COc1ccc(N2C(=O)CCC(C(=O)N3CCCCC3)C2c2ccc(OC)c(OC)c2)cc1` (stereo not given), the inhibition was 6%. Regarding `CCOC(=O)N1CCN(C(=O)c2csc3c2CCCCC3)CC1`, the inhibition is 0%.

In the case of `CN1CCN(C(=O)c2cnn3c(C(F)F)cc(C4CC4)nc23)CC1`, the inhibition is 6%. In the case of `CCC(C(=O)OCCN(CC)CC)c1ccccc1` (stereo not given), the inhibition is 0%. Regarding `CS(=O)(=O)c1ncc(Cl)c(C(=O)Nc2ccc(N3CCOCC3)cc2)n1`, the inhibition is 2%. Take `Cc1ccc(S(=O)(=O)CC(=O)N2CCCCCC2)cc1`: the inhibition is 0%. On to `COC(=O)c1ccccc1NC(=O)c1ccc(-c2ccccc2F)o1`, for which the inhibition is 0%. In the case of `CCCN(Cc1cc2cc(C)ccc2[nH]c1=O)C(=O)c1cccc(OC)c1`, the inhibition is 0%.

Take `COc1cc(C2N=C(c3ccccc3)NO2)cc(Br)c1O` (stereo not given): the inhibition is 4%. As to `O=C(NCCC1=CCCCC1)C1CCN(C(=O)Nc2ccccc2)CC1`, the inhibition is 0%. As for `Cc1ccc2cc(C(c3nnnn3CC3CCCO3)N3CCCC4(CCCCC4)C3)c(=O)[nH]c2c1` (stereo not given), the figure is 0%; as for `COc1ccc(S(=O)(=O)NCCC(=O)NC2CCCCCCC2)cc1`, 0%. Turning to `CC(C)COC(=O)C1C2C=CC3(CN(C(C)c4ccc(Br)cc4)C(=O)C13)O2` (stereo not given), the inhibition is 8%. As to `CCC(=O)Nc1cc2nn(-c3ccccc3)nc2cc1Cl`, the inhibition is 0%. For `CC1=Nn2c(nnc2-c2ccccc2)SC1`, the inhibition is 0%. On to `O=C(NCCCCNC(=O)c1c(F)c(F)c(F)c(F)c1F)c1c(F)c(F)c(F)c(F)c1F`, for which the inhibition is 0%. As for `CC(C)(C)Nc1nc(OCC(F)(F)F)nc(OCC(F)(F)F)n1`, the figure is 0%; as for `Cc1ccc(CNC(=O)C2CC(=O)OC23CCCC3)c(C)c1` (stereo not given), 0%; as for `O=C(Cc1cccs1)N(c1ccccc1)C1C=CS(=O)(=O)C1` (stereo not given), 3%.

`CCC(C)C(NC(=O)OC(C)(C)C)C(=O)NC(CC(C)C)C(N)=O` (stereo not drawn) (Boc-Ile-Leu-NH2; configuration not given here): the inhibition was 0%. Turning to `CCOC(=O)c1cccc(NC(=O)Cn2cnc3c2c(=O)n(C)c(=O)n3C)c1`, the inhibition is 4%. As to `C[C@H]1C[C@H]2[C@@H]3CCC4=CC(=O)C=C[C@]4(C)[C@@]3(Cl)[C@@H](O)C[C@]2(C)[C@@]1(O)C(=O)CO`, the inhibition is 4%.

For the molecule `O=C(NCC(F)(F)F)N1CCOCC1`, the inhibition was 0%. In the case of `C[C@@H]1C[C@H]2[C@@H]3CCC4=CC(=O)C=C[C@]4(C)[C@@]3(F)[C@@H](O)C[C@]2(C)[C@@]1(O)C(=O)COP(=O)(O)O`, the inhibition is 5%. Consider `CCn1c(SCC(=O)Nc2ccc(Cl)cc2)nnc1C1CC1`, for which the inhibition was 0%. As for `CCOC(=O)C1C(=O)OC(C)(C)C1C(C)C(=O)c1ccc(OC)cc1` (stereo not given), the figure is 0%; as for `S=c1[nH]nc(-c2ccco2)n1-c1cccc2ccccc12`, 0%; as for `CCCc1cc(C(=O)Nc2sc3c(c2C#N)CCC3)no1`, 7%. With `N#CC1=C(N)OC2=C(CCC/C2=C/c2ccoc2)C1c1ccoc1` (stereo not given), the inhibition is 2%. As for `CCc1c(C)nc(N2CCN(Cc3ccccc3)CC2)[nH]c1=O`, the inhibition is 3%. On to `Cc1ccc(C)c2[nH]c(=O)c(CN(CCN3CCCC3)C(=O)Nc3cccc(Cl)c3)cc12`, for which the inhibition was 0%. For the molecule `COc1ccc2cc(C#N)c(N3CCN(Cc4nnnn4CCC(C)C)CC3)nc2c1`, the inhibition was 8%.

As to `Cc1nc2nc(-c3cccnc3)nn2c(C)c1Cl`, the inhibition is 0%.

As for `CCN(CC(=O)NC(=O)NCc1ccco1)Cc1nc2ccccc2c(=O)[nH]1`, the inhibition was 0%. On to `CCOC(=O)c1ccc(NS(=O)(=O)c2ccc(SC)cc2)cc1`, for which the inhibition is 0%.
